# Laboratory results: ChEMBL document CHEMBL1201862, “PubChem BioAssay data set” (2004)
# Where “and” joins values, the source holds several entries; their conditions need not be identical. Equal values may be shown once. Out of some 400,000 compounds screened, about 2,100 (0.53%) were called active. Inconclusive results (about 14%) are left out. No rule for the calls is given here. What follows is part of a selection rich in actives, with near analogues and random picks from the rest.
# Molecular target: Ataxin-2 (Homo sapiens) (UniProt Q99700)
# Assay: qHTS for Inhibitors of ATXN expression.
# Assay type: functional
# Sequence of Ataxin-2 (Homo sapiens) (Q99700 whole entry): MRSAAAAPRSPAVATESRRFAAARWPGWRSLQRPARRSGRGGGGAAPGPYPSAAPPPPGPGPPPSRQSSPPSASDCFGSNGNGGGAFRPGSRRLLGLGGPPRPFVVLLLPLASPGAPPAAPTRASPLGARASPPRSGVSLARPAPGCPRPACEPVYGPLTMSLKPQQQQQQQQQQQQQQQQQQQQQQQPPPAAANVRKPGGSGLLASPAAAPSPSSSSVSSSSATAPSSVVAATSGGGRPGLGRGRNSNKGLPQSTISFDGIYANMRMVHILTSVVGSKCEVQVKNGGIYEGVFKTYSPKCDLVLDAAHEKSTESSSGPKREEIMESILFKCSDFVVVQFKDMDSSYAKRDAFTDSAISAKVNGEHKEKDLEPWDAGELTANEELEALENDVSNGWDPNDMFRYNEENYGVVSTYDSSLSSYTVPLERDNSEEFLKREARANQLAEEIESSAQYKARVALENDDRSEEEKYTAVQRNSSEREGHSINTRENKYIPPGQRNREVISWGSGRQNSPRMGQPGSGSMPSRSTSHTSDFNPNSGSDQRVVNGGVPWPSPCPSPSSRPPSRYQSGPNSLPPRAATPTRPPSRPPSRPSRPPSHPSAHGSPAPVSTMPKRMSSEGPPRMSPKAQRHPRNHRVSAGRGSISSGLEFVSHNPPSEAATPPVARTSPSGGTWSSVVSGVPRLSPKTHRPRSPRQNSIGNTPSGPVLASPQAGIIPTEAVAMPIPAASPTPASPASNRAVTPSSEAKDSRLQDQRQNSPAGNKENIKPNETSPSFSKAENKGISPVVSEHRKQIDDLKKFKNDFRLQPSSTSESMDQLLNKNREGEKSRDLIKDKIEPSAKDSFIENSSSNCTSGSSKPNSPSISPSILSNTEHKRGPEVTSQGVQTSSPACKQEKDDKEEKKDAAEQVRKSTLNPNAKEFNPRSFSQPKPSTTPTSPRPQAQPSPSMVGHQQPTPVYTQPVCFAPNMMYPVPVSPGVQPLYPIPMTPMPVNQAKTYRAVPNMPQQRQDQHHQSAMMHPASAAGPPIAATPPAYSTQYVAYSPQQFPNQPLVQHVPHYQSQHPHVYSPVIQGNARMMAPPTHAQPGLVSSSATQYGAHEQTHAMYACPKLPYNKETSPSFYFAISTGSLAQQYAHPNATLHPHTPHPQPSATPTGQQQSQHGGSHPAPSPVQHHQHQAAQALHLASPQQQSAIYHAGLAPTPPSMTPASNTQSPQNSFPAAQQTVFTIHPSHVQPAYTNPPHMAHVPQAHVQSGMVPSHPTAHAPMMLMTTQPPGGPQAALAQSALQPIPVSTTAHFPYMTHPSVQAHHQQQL
row,Structure (SMILES),Potency
1,COc1ccccc1Oc1ccc(N/C=C/C(=O)c2ccco2)cc1,inactive
2,CCCCn1c(=O)nc2n(-c3ccccc3)c3ccccc3cc-2c1=O,inactive
3,Cc1sc2c(c1C)C(O)=C(/C=N/c1ccccn1)S(=O)(=O)N2C,inactive
4,CC(OC(=O)C1COc2ccccc2O1)C(=O)c1ccccc1 (stereo not drawn),inactive
5,COC(=O)c1ccc(N/C=C\C(=O)c2ccc3c(c2)OCO3)cc1,inactive
6,COC(=O)C1=C(C)N(Cc2ccccc2)C(NCc2cc(OC)c(OC)c(OC)c2)=N[C@H]1c1ccc(Br)cc1,35.5 µM (active)
7,CSc1c(CC(=O)NCCCO)n(Cc2ccccc2)c2ccccc12,inactive
8,C=CCn1c(=N)c(C(=O)NCCCOC)cc2c(=O)n3cc(C)ccc3nc21,inactive
9,Cc1c(CCC(=O)NC2CC2)c(=O)oc2c(C)c(O)ccc12,inactive
10,CC1C2=C(O)CC(C)(C)CC2=NC2=C1C(=O)CC(C)(C)C2 (stereo not drawn),inactive
11,COc1ccc(CN(C)C(C)C(=O)N(C)CC(=O)Nc2ccc(C)cc2)cc1F (stereo not drawn),inactive
12,CCN(CC)CCCNc1cc(C)c(C#N)c2nc3ccccc3n12,inactive
13,O=C(Nc1nc2n(n1)C(c1ccccc1)C=C(c1ccc(Cl)cc1)N2)c1ccco1 (stereo not drawn),inactive
14,COc1ccc(N2CCN(C(=O)[C@H](C)NC(=O)c3ccccc3Cl)CC2)cc1,inactive
15,COc1ccc(/C=C2/CCCC(CN(C)C)C2=O)cc1 (stereo not drawn),13.4 µM (active)
16,O=C(C[C@H]1C[C@H](C(=O)N2CCCCC2)[C@@]2(CCc3ccccc3)c3[nH]c4cc(-c5ccco5)ccc4c3CCN2C1=O)NCCN1CCOCC1,31.6 µM (active)
17,O=C(COc1ccccc1F)NCc1ccc(-n2cccc2)cc1,inactive
18,CNc1ccc(Br)cc(C(=O)/C=C/c2cc(OC)ccc2OC)c1=O,39.8 µM (active)
19,CN(C)c1ccc(N=Nc2ccccc2C(=O)OCC(=O)NC2CCCC2)cc1,28.2 µM (active)
20,Cc1ccc(Cn2c(=O)c3c(ncn3C)n(C)c2=O)cc1,inactive
21,CCOc1cccc(C2c3c(-c4cc(C)ccc4O)n[nH]c3C(=O)N2Cc2ccco2)c1 (stereo not drawn),39.8 µM (active)

row,Structure (SMILES),Potency
1,CCCCCCN1C[C@H](n2cc(C3CC3)nn2)[C@@H](O)C[C@@H]1c1ccc(C)cc1,35.5 µM (active)
2,CCOC(=O)C(C)(C)N(Cc1cccc(C)c1)S(=O)(=O)c1ccc(Cl)c([N+](=O)[O-])c1,39.8 µM (active)
3,O=C(COc1ccc(Cl)cc1)N(Cc1cccs1)C1CCS(=O)(=O)C1 (stereo not drawn),inactive
4,CC(C)=CCC[C@H](C)C[C@@H]1Cc2nc(S)nc(O)c2[C@@H](c2ccc(F)cc2)O1,28.2 µM (active)
5,Cc1cc(NC(=O)COC(=O)c2cccc(O)c2)no1,inactive
6,O=C(CSc1nc2cc(Cl)c(Cl)cc2[nH]1)c1ccc2c(c1)OCO2,inactive
7,CCCN(CCC)c1ccc(/C=C/c2ccc3cc(OCC)ccc3n2)cc1,inactive
8,Cc1ccc(Cl)cc1NC(=O)c1ccccn1,inactive
9,CC(C)(C)C(=O)Nc1ccc2nc(SCc3ccccc3)sc2c1,31.6 µM (active)
10,Cc1ccc(C2=NN=C(c3ccccc3)c3ncccc3N2)cc1,inactive
11,O=C1c2cccc3c([N+](=O)[O-])ccc(c23)C(=O)N1CC1CCCO1 (stereo not drawn),inactive
12,CCCCCCc1cc2cc(-c3nnc(-c4cc(OC)c(OC)c(OC)c4)o3)c(=O)oc2cc1O,inactive
13,O=[N+]([O-])c1ccc(Cc2nnc(O)c3ccccc23)cc1,inactive
14,O=C(CSc1nccc(-c2cccs2)n1)Nc1cccc(Cl)c1Cl,inactive
15,O=C(C1=NN(c2ccccc2)C2C(=O)N(c3ccccc3Cl)C(=O)C12)c1ccccc1 (stereo not drawn),inactive
16,O=C1CCC[C@@H]2C[C@@]3(C[C@@H]4CCN1[C@H]24)Nc1cc(Cl)c(Cl)cc1N=C3NCc1ccccc1,35.5 µM (active)
17,Cc1cccn2c(=O)c3cc(C(=O)NCc4ccc(F)cc4)c(=N)n(CC4CCCO4)c3nc12 (stereo not drawn),inactive
18,COc1cc(/C=C/C=C2/CC/C(=C/C=C/c3ccc(O)c(OC)c3)C2=O)ccc1O,13.4 µM (active)
19,O=C(c1cnc(Cl)c(Cl)c1)N1CCN(S(=O)(=O)c2ccc3ccccc3c2)CC1,31.6 µM (active)
20,C=CCOc1ccccc1CN(C(=O)CCl)c1ccc2c(c1)OCO2,39.8 µM (active)
21,Cc1ccc(OCCCC(=O)ON=C(N)c2ccccc2C)cc1,inactive

row,Structure (SMILES),Potency
1,CCOC(=O)c1c(NC(=O)Nc2ccc(C)cc2)sc2c1CCN(C)C2,inactive
2,COc1ccc2nc(-c3ccccc3)cc(C(=O)OCC(=O)N3CC(C)OC(C)C3)c2c1 (stereo not drawn),inactive
3,COCCCNCCCCSc1ccc(Cl)cc1,inactive
4,CCOc1ccccc1NC(=O)COC(=O)C(Cc1ccccc1)NC(=O)c1ccco1 (stereo not drawn),inactive
5,COc1ccccc1-n1c(N)c(C(=O)NCC2CCCO2)c2nc3ccccc3nc21 (stereo not drawn),inactive
6,Cc1ccccc1/C=C/c1cc[n+](C)cc1,inactive
7,CC(Oc1ccccc1Cl)C(=O)Nc1ccc(S(=O)(=O)N2CCCC2)cc1 (stereo not drawn),35.5 µM (active)
8,O=C(N/C(=C/c1cccc(Br)c1)C(=O)N1CCOCC1)c1ccco1,inactive
9,CN(CC(=O)Nc1ccc(Cl)cc1)C(=O)COc1ncnc2ccccc12,inactive
10,CCCCCn1/c(=N/C(C)=O)c(C#N)cc2c(=O)n3ccccc3nc21,inactive
11,CCN(CC)C(=O)c1cc2c(=O)n3cccc(C)c3nc2s1,inactive
12,CN1CCN(Cc2nc3ccccc3c(=O)n2Cc2nc(-c3ccc4ccccc4c3)cs2)CC1,39.8 µM (active) and 25.1 µM (active)
13,COc1ccc(Cl)cc1NC(=O)CN(C)C1CCS(=O)(=O)C1 (stereo not drawn),inactive
14,CC(C)N(C(=O)CS(=O)(=O)c1ccc(Cl)c(Cl)c1)C(C)C,inactive
15,N#Cc1ccccc1S(=O)(=O)N1CCN(C(=O)CCC2CCCC2)CC1,inactive
16,N=c1oc2c3c4c(cc2cc1C(=O)Nc1ccccc1)CCCN4CCC3,inactive
17,CC1CCC(NC(=O)COC(=O)CNC(=O)c2ccc3ccccc3c2)CC1 (stereo not drawn),inactive
18,O=C(Nc1ccc([N+](=O)[O-])cc1)Nc1ccc(OC(F)F)c(Cl)c1,35.5 µM (active)
19,Cc1ccc2nc(N3CCC(C(=O)O)CC3)nc(-c3ccccc3)c2c1,inactive
20,Cc1c(CC(=O)NCC(=O)N[C@H](Cc2ccccc2)C(=O)O)c(=O)oc2cc(O)ccc12,inactive
21,Cc1cccc(N(C(=O)c2nsc(Cl)c2Cl)C(C(=O)NC2CCCC2)c2ccc(O)cc2)c1C (stereo not drawn),17.8 µM (active)
